Assay results from the supplement of paper PMC11417369.
In all, about 25,000 sequences were measured (“ln(normalized median fluorescence intensity)”: median about 6.7, highest 2% from about 10 on). Many of the other results were omitted from the sample, so the highest values are more common in it than they were.

Tested on: PfHDP1 homeodomain (GST-tagged)
Assay: gcPBM binding intensity (ln(normalized median fluorescence intensity)); higher = stronger DNA binding
Outline: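 For binding intensity, the highest Masliner-normalised natural-log median intensity across replicate spots of either probe orientation was taken. Protein bound to the array was stained with Alexa488 anti-GST antibody and scanned at 488 nm. The protein, GST-tagged P. falciparum DNA-binding domains from E. coli at about 25 μg on average, had been applied for 1 h to an Agilent 4 × 180k array of primer-extended double-stranded 36-bp intergenic genomic probes and negative controls.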

Sequence	gcPBM binding intensity (ln)
TTTGTGTTGTATTTTTGTACATAAAATAAACTTAAA [XGTACX_site4637]	6.65
TTTTCTATGCTAAACACACTCATTGTTACAAGTTTT [CACACA_site5531]	6.78
AGTCTGAATAAAATTACACACATATACCTATAAATA [CACACA_site6929]	6.4
TTGTACATCTTTTGCACACGTAATGTTATTATAATA [CACACA_site1258]	10.7
AAAAATAAAAGGTGTGCACACAAAAATATATATATA [CACACA_site8507]	10.7
TTTATTTATATTTATACACACAAACATAATACTACT [CACACA_site7039]	6.82
TGTATATATTTGTGCACACCAAAGTTTGATTTTATT [CACACA_site1860]	11.4
CATATATACAGTAACACACACAAAAAAATATGAATA [CACACA_site3996]	6.91
TATATATATTTTTGTGTGCACTATAATATGAAAATA	10.3
GACAAATAATAAAAGGTGCATTATACTTAACAAAAA [GTGCAC_site9624]	9.69
TTTATCTAAATATGTGTGCACTCGTTAATTTTTTTT	10.8
ATGTATATGTTTTGTTGTACAAGTATTTTATATCTT [XGTACX_site3588]	6.77
TTTAAAATGGGACTTTGAAAAAAAAAAAAAAAAACA [TGCATGCA_negctrl_site111]	6.1
TAATTATGCCAACACACACACACACCCAACTAAAAA [CACACA_site8823]	6.96
TGTGCATAATTTTGTGCACACCACGCTAATAATTTT [CACACA_site2915]	11.5
TATACGAAATTGTGCACACATATATTTATGTATGTA [CACACA_site1509]	11
TTTACATTTATGTGCACACATTCCATTTGAAAGTAA [CACACA_site1953]	10.9
CAGTTAATGTTGGTACTTTATATAAAAATGATATGA [CACACA_negctrl_site1600]	6.67
TTTTTTTTTTTCAATAGTACTTTCCATTTACATATA [XGTACX_site3889]	6.32

Sequence	gcPBM binding intensity (ln)
AGTATAAGCATTATTGTGCACATAATTATAATTTTT	11
TAATATTATTATTTTACACACTTTTTTCCTTTTATC [CACACA_site2457]	6.61
TATCTGTATTTATTCACACATATAAAATATAATTAA [CACACA_site5560]	6.36
TATATATATATATATTGTACTTTATTTTATATATTC [XGTACX_site5697]	9.11
TAATAATATATTTGTAGTACACAATTTTTTATAACT [XGTACX_site3951]	6.34
TTTTTTTCAATATTTGCACACGATTATAATATTTAA [CACACA_site2237]	10.3
AGGCCTTTTAGTATTTCACACACGTAAATGTGTATA [CACACA_site8284]	6.43
GATCAAAATTATAGAAGTACTTTATATAAATAAAAT [XGTACX_site8161]	6.41
TTTAACATTTCAGATGTGCACATTTTCCGAACCAGT	10.9
AACTCATAGGAGTGTGCACACAAAAAATTAAAAAAA [CACACA_site8996]	11
AAGAAAAATATTCGTGTGCACAGAAGTATATGTGTG [GTGCAC_site9814]	11
AAAGGAAAAAAAAGCACACACAATATTACTTGAAAT [CACACA_site2588]	6.9
TTAATTATAAGAAAAAGTACTCATTACATTATAGAA [XGTACX_site678]	6.12
TTTATGACTTGAAAAAGTACACATATATTTATGCAA [XGTACX_site5451]	6.31
ATAGAAATATTATATTGTACGAACAGTTATTAACAA [XGTACX_site2137]	6.56
TTACACAAACAAATTATGGACACATAAGTAAAAGGA [CACACA_negctrl_site1622]	6.97
AATCATAAACATTATGCACACAAAAATAAAAAAAAA [CACACA_site8289]	8.58
TAAAGGTGAACAATACGTACATAAGAACTTATGAGG [XGTACX_site4216]	6.43
TTCTGTATACGGTGTGCACACAATTAAAAAAAAAAA [CACACA_site1416]	10.8

Sequence	gcPBM binding intensity (ln)
CTTTCTTATTTGAACGCATGCATTTGTACCTTTTAT [TGCATGCA_site671]	6.85
TATCGAGCCATTTTTACATGCAATTATACATAATTT [TGCATGCA_site987]	6.73
AAGTTGAAATAATGTGCACACATTTTTTTTTTTTTT [CACACA_site3368]	9.16
AAAGAAATGAAATATACACACATACATAAATACATA [CACACA_site6081]	6.68
TTCTCTATAAATGCTGCACACACATTTAATTATTTA [CACACA_site8828]	8.06
ATATATATATATGCATGTACATATATTTGTTATATC [XGTACX_site3197]	9.16
TTATCACATTATTGCACACACATAAAGAAAAAAATA [CACACA_site2841]	9.63
AGCTCTTGTCATTTTGCACACACACCGGTATAGGTT [CACACA_site5654]	10.4
TTAATATGAAATAAATGTACATAATACATAATAAAA [XGTACX_site6194]	6.44
AAACGTGCGTATATGTGTACGCATATATATATATAT [XGTACX_site5252]	9.26
GAAAAAAGGAAATAAAGAAAAAAAAAAATGAAATAT [XGTACX_negctrl_site318]	6.22
CTCATAGTTGGGTGCACACAAAAAATTAAAAAAATA [CACACA_site3032]	10.3
ATAATTATTCTTATGGTGCACTGAATATACATGTTG [GTGCAC_site9760]	9.5
GTACTTGTATTATGCACACATATAATTAAACATATA [CACACA_site3312]	10.1
ATCAACATCTAACATTGTACATGTGATGTGTAAAAG [XGTACX_site547]	6.69
TTATCATTTGGACACGCACACACACCGAAAAAGAAA [CACACA_site8008]	7.13
TCCAAAATATCCTTCACACACGAACAGTTTCATTTA [CACACA_site5511]	6.49
TATATATTCATAAAGTGTACATGTTTATATATATAT [XGTACX_site7585]	8.53
GAAAAATTAAAAATAACACACACATATATATATTTA [CACACA_site8896]	6.38
